Results taken from PubChem BioAssay (Tox21).
Several values for one entry are separate records, joined by “and”; a condition that tells them apart may be missing. Equal values may be shown once. Results filed as inconclusive are left out. A structure can be active in one record and inactive in another. Activity calls are given as the source filed them. The call rests on the fitted dose curve; in most records, active means well fitted curve in the direction sought with a large enough effect in the repeat runs; inconclusive means weak or mixed curves; inactive means no such curve, though single readings can be large; an effect the other way counts as inactive or inconclusive.

biological target: Cytochrome P450 2C9 (Homo sapiens) (UniProt P11712); assay: Cytochrome P450 Family 2 Subfamily C Member 9 (CYP2C9) small molecule antagonists: luciferase reporter qHTS assay (AID 1671198); settings: P450-Glo CYP2C9 enzyme assay, luciferin luminescence; series mostly up to 115 µM; activity change, negative = inhibition: at the top concentration
Summary of the method: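 CYP2C9 activity was measured with a P450-Glo proluciferin substrate. Enzyme–substrate mix was held with compound for 10 min at room temperature, then NADPH regeneration solution was added for 1 h at 37C. Luciferin product was read as luminescence.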
Further: nearly all actives have a fitted effect of over 50% in size.
On the % scale 0 is the no-effect control and ±100 the full control effect; potency means the concentration at half of the fitted maximal effect.

Chain of Cytochrome P450 2C9 (Homo sapiens) (P11712 whole entry, looked up): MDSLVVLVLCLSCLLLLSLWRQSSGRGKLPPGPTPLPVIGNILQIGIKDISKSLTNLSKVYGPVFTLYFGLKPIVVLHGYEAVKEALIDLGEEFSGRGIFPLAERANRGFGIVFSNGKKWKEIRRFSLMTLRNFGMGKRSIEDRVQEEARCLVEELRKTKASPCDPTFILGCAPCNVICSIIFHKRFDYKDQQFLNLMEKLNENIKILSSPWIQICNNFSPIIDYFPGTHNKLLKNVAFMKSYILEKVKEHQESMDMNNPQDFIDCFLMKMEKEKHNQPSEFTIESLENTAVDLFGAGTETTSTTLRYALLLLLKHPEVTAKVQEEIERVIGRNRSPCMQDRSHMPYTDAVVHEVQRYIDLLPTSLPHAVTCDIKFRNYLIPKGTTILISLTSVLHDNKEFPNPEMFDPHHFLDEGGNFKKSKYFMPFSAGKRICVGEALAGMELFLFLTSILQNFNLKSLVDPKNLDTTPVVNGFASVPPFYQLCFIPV

| Compound | activity change, negative = inhibition | Potency |
| --- | --- | --- |
| Fc1cccc(Cl)c1CCl | -12.5% (inactive) |  |
| Cc1ccc(OP(=O)(Oc2ccccc2)Oc2ccccc2)cc1 |  | 6.42 µM (active) |
| Nc1ccc(Cc2ccc(N)c(Cl)c2)cc1Cl |  | 61.2 µM (active) |
| O=[N+]([O-])c1cc([N+](=O)[O-])c2ccccc2c1 | 12.1% (inactive) |  |
| CC(C)(O)c1cnn2c(-c3ccc(F)c(-c4c(F)cccc4C#N)c3)cnc2n1 |  | 1.26 µM (active) |
| FC(F)(F)c1cccc(C2=CCN(CCc3ccc4ccccc4c3)CC2)c1 | 27.6% [at 53 µM] (inactive) |  |
| N#CCCC(Br)(C#N)CBr (centres undefined) |  | 8.94 µM (active) |
| N#CCCO | -2.3% (inactive) |  |
| CCCCCCCCCCCCCCCC[N+](C)(C)C |  | inactive |
| O=c1ssc(Cl)c1Cl |  | 39.9 µM (active) |
| ClCc1ccc(Cl)cc1Cl | -11.6% (inactive) |  |
| COc1cccc(C(=O)CCN[C@@H](C)[C@H](O)c2ccccc2)c1 |  | 27.5 µM (active) |
| COc1cc(N)c(Cl)cc1C(=O)NC1CN2CCC1CC2 (centres undefined) | 23.9% [at 53 µM] (inactive) |  |
| COC(=O)N(C(=O)N1CO[C@@]2(C(=O)OC)Cc3cc(Cl)ccc3C2=N1)c1ccc(OC(F)(F)F)cc1 |  | 2.73 µM (active) |
| CC(C)(C)C(O)C(Oc1ccc(-c2ccccc2)cc1)n1cncn1 (centres undefined) |  | 10 µM (active) |
| COP(N)(=S)OC | -19.8% (inactive) |  |
| Oc1ccc(I)cc1 |  | 71 µM (active) |
| O=C(CCCN1CCC2(CC1)C(=O)NCN2c1ccccc1)c1ccc(F)cc1 | -1.47% [at 53 µM] (inactive) |  |
| Nc1ccccc1C(=O)Oc1ccc2ccccc2c1 |  | 20 µM (active) |
| NC(=O)c1ccc(N)nc1 | -0.494% (inactive) |  |

biological target: Cytochrome P450 1A2 (Homo sapiens) (UniProt P05177); assay: Cytochrome P450 Family 1 Subfamily A Member 2 (CYP1A2) small molecule antagonists: luciferase reporter qHTS assay (AID 1671199); settings: P450-Glo CYP1A2 enzyme, luciferin luminescence, 1 h; series mostly up to 115 µM; activity change, negative = inhibition: at the top concentration
Summary of the method: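 Quantitative high-throughput format using the P450-Glo CYP1A2 system. Reaction initiated by NADPH regeneration solution, 1 h at room temperature, then stopped with detection reagent; luminescence measured 20 min later.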

Chain of Cytochrome P450 1A2 (Homo sapiens) (P05177 whole entry, looked up): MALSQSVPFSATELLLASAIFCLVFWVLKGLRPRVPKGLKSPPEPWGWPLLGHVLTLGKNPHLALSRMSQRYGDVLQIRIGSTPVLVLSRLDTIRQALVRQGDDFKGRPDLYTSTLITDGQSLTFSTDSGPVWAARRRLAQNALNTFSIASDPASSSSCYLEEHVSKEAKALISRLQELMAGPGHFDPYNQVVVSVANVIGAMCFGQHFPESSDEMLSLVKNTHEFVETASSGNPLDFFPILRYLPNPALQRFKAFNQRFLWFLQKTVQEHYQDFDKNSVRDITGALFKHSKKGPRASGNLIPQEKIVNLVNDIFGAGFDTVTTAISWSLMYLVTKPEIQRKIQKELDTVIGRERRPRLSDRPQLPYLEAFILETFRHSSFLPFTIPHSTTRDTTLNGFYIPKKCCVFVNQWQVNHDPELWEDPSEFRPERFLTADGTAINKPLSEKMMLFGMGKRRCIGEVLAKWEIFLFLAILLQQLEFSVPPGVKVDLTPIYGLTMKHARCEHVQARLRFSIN

| Compound | activity change, negative = inhibition | Potency |
| --- | --- | --- |
| O=C(Cl)c1ccc(Cl)cc1 | -8.84% (inactive) |  |
| Cc1ccc(OP(=O)(Oc2ccccc2)Oc2ccccc2)cc1 |  | 11.4 µM (active) |
| N#CCCC(Br)(C#N)CBr (centres undefined) |  | 15.9 µM (active) |
| N#C/C=C/c1ccccc1 |  | 35.6 µM (active) |
| CCOP(=S)(OCC)SCCS(=O)(=O)CC |  | 35.6 µM (active) |
| CCCCCCCCCCCCCCCC[N+](C)(C)C |  | inactive and 79.6 µM (active) |
| O=c1ssc(Cl)c1Cl |  | 35.6 µM (active) |
| O=c1[nH]c2ccccc2n1C1CCN(CCCC(c2ccc(F)cc2)c2ccc(F)cc2)CC1 | 4.04% [at 53 µM] (inactive) |  |
| COc1cc(N)c(Cl)cc1C(=O)NC1CN2CCC1CC2 (centres undefined) | -8.78% [at 53 µM] (inactive) |  |
| COc1ccc(OC)c(C=O)c1 |  | 28.3 µM (active) |
| COP(N)(=S)OC | -9.6% (inactive) |  |
| Oc1ccc(I)cc1 |  | 39.9 µM (active) |
| Nc1ccccc1C(=O)Oc1ccc2ccccc2c1 |  | 14.2 µM (active) |
| NC(=O)c1ccc(N)nc1 | -5.18% (inactive) |  |

biological target: Voltage-gated inwardly rectifying potassium channel KCNH2 (Homo sapiens) (UniProt Q12809); assay: Human Ether-a-go-go-Related Gene (hERG) channel small molecule antagonists: fluorescence cell-based qHTS assay (AID 1671200); settings: hERG-U2OS cells, FluxOR thallium flux fluorescence; series mostly up to 76.8 µM; activity change, negative = inhibition: at the top concentration;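 on activity change, negative = inhibition: hERG-expressing U2OS cells given a thallium stimulus after FluxOR II dye loading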
Summary of the method: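 In this thallium-flux screen, overnight-cultured U2OS cells bearing the channel are dye-loaded in darkness for an hour, rested 10 min at room temperature, and then monitored kinetically at 480/540 nm for two minutes post-stimulus.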

Chain of Voltage-gated inwardly rectifying potassium channel KCNH2 (Homo sapiens) (Q12809 whole entry, looked up): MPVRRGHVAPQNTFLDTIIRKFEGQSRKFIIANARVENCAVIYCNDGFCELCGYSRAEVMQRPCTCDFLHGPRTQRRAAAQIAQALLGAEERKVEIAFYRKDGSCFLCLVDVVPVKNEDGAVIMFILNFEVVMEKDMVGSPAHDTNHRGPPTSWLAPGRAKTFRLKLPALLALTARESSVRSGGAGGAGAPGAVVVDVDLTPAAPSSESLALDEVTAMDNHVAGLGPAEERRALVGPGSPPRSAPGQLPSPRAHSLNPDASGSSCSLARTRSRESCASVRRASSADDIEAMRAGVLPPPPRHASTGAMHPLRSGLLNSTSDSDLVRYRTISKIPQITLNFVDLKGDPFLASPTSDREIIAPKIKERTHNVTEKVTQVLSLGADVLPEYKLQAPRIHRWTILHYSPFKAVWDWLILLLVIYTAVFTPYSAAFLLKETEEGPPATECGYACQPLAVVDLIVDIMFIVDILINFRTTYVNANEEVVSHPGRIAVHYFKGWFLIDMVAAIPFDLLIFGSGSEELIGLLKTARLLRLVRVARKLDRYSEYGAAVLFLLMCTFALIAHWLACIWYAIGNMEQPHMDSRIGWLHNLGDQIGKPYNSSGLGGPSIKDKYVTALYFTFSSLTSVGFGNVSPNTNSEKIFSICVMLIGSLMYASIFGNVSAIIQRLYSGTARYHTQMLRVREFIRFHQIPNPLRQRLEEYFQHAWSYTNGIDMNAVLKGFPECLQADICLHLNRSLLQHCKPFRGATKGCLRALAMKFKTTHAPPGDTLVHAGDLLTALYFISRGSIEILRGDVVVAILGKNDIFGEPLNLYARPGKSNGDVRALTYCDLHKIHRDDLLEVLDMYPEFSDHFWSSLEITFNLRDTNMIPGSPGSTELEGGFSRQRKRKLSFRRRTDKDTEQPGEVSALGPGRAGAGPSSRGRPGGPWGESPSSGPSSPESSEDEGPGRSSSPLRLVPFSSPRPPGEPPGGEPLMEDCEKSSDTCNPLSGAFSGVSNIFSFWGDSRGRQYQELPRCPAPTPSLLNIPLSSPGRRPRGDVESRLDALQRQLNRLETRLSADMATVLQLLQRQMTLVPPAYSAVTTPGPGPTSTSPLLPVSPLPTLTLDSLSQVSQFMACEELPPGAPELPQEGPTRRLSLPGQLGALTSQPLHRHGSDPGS

| Compound | activity change, negative = inhibition | Potency |
| --- | --- | --- |
| CCCSP(=O)(OCC)SCCC | 16.2% (inactive) |  |
| O=C(Cl)c1ccc(Cl)cc1 | -6.69% (inactive) |  |
| Fc1cccc(Cl)c1CCl | 11.6% (inactive) |  |
| Cc1ccc(OP(=O)(Oc2ccccc2)Oc2ccccc2)cc1 |  | 24.9 µM (active) |
| Nc1ccc(Cc2ccc(N)c(Cl)c2)cc1Cl | -12.7% (inactive) |  |
| O=[N+]([O-])c1cc([N+](=O)[O-])c2ccccc2c1 | -8.69% (inactive) |  |
| CC(C)(O)c1cnn2c(-c3ccc(F)c(-c4c(F)cccc4C#N)c3)cnc2n1 | 9.37% (inactive) |  |
| CN(C)[C@@H]1C(=O)C(C(N)=O)=C(O)[C@@]2(O)C(=O)C3=C(O)c4c(O)ccc(Cl)c4[C@@](C)(O)[C@H]3C[C@@H]12 | 27.7% (inactive) |  |
| COc1ccc([N+](=O)[O-])cc1O | 7.22% [at 35.3 µM] (inactive) |  |
| FC(F)(F)c1cccc(C2=CCN(CCc3ccc4ccccc4c3)CC2)c1 |  | 1.69 µM (active) |
| [Cd+2].[Cl-].[Cl-] |  | inactive |
| N#CCCC(Br)(C#N)CBr (centres undefined) |  | 27.5 µM (active) |
| N#C/C=C/c1ccccc1 | -0.138% (inactive) |  |
| CN(C)C(=S)[S-].CN(C)C(=S)[S-].[Cu+2] | -11.4% [at 15.8 µM] (inactive) |  |
| CC(=O)[O-].CC(=O)[O-].[Hg+2] |  | 6.92 µM (active) |
| c1ccc(OCC2CO2)cc1 (centres undefined) | -0.356% (inactive) |  |
| N#CCCO | -0.982% (inactive) |  |
| CCOP(=S)(OCC)SCCS(=O)(=O)CC | 6.73% (inactive) |  |

| Compound | activity change, negative = inhibition | Potency |
| --- | --- | --- |
| COc1cc(C=O)cc2c1[C@H](COC(N)=O)[C@]1(OC(C)=O)ON2C[C@H]2[C@@H]1N2C(C)=O | -4.93% (inactive) |  |
| CCCCCCCCCCCCCCCC[N+](C)(C)C |  | 16.8 µM (active) and 21.9 µM (active) and 16.9 µM (active) |
| O=c1ssc(Cl)c1Cl |  | 49 µM (active) |
| ClCc1ccc(Cl)cc1Cl | -10.7% (inactive) |  |
| COc1cccc(C(=O)CCN[C@@H](C)[C@H](O)c2ccccc2)c1 | -14.7% [at 35.3 µM] (inactive) |  |
| [Hg+2].[I-].[I-] | -21.7% (inactive) |  |
| COC(=O)N(C(=O)N1CO[C@@]2(C(=O)OC)Cc3cc(Cl)ccc3C2=N1)c1ccc(OC(F)(F)F)cc1 | -28.7% (inactive) |  |
| O=[N+]([O-])O.O=[N+]([O-])O.[Cd] | 2.37% (inactive) |  |
| CN(C)C(=S)S |  | inactive |
| COc1ccc(OC)c(C=O)c1 | -0.545% (inactive) |  |
| CC(C)(C)C(O)C(Oc1ccc(-c2ccccc2)cc1)n1cncn1 (centres undefined) | -16.1% (inactive) |  |
| CC(=O)[O-].CC(=O)[O-].O.O.[Cd+2] | -2.65% (inactive) |  |
| CC(=O)[O-].[Tl+] | -19.4% (inactive) |  |
| COP(N)(=S)OC | -1.38% (inactive) |  |
| Oc1ccc(I)cc1 | 4% (inactive) |  |
| O=C(CCCN1CCC2(CC1)C(=O)NCN2c1ccccc1)c1ccc(F)cc1 |  | 1.2 µM (active) |
| NC(=O)c1ccc(N)nc1 | 1.75% (inactive) |  |
